Assays:
Experiment in all cases: DAPPL (digital affinity profiling via proximity ligation, sequencing); 10 mM Tris-HCl pH 7.5, 50 mM NaCl, 1 mM DTT, 4% glycerol, room temperature, 30 min; GST-TFs on glutathione beads, 16-mer random dsDNA library, 0.1% formaldehyde crosslink after washing; high values mean tight binding
FEV = biological target: T1, FEV (Homo sapiens, UniProt Q99581 1-238); conditions: protein: recombinant; tags: N-terminal GST; dsDNA, one strand shown
T1 sequence: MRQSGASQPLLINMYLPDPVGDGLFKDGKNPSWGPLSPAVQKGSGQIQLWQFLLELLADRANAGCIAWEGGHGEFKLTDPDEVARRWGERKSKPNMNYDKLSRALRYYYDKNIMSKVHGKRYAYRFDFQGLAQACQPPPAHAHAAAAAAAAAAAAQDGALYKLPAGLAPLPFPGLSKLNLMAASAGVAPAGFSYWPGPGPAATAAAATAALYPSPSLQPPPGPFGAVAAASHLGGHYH
Outline: (§1)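 The binding signal reported is, for every hexamer, its read frequency for a factor over its read frequency for the tag-only sample. Reads came from pools of yeast-expressed, GST-fused human transcription factors on glutathione beads, barcoded with DNA and mixed with that sample, which were incubated with 200 nmole of a random double-stranded 16-mer DNA library in Tris/NaCl/DTT/glycerol buffer at room temperature for 30 min. After washing, the pools were crosslinked with 0.1% formaldehyde, proximity-ligated with BsaI/T4 ligase for 1 h at 37 °C, PCR-amplified and sequenced on an Illumina NextSeq500.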

ETV5 = ETV5 (Homo sapiens, UniProt P41161 1-510); conditions: protein: recombinant; tags: N-terminal GST; dsDNA, one strand shown
Outline: as §1

HSF1 = HSF1 (Homo sapiens, UniProt Q00613 1-529); conditions: protein: recombinant; tags: N-terminal GST; chain copies: 3; dsDNA, one strand shown
Outline: as §1

SPIC = biological target: T2, SPIC (Homo sapiens, UniProt Q8N5J4 1-248); conditions: protein: recombinant; tags: N-terminal GST; dsDNA, one strand shown
T2 sequence: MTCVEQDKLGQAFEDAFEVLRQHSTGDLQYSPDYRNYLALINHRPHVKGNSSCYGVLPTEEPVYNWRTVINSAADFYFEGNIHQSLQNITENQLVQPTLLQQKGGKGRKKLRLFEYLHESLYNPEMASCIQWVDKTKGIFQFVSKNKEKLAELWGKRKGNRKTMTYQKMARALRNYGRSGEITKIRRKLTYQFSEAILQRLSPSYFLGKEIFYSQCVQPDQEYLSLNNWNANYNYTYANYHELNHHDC
Outline: as §1

ELF4 = ELF4 (Homo sapiens, UniProt Q99607 1-663); conditions: protein: recombinant; tags: N-terminal GST; dsDNA, one strand shown
Outline: as §1

ELK4 = biological target: T3, ELK4 (Homo sapiens, UniProt P28324-2 1-405); conditions: protein: recombinant; tags: N-terminal GST; dsDNA, one strand shown
T3 sequence: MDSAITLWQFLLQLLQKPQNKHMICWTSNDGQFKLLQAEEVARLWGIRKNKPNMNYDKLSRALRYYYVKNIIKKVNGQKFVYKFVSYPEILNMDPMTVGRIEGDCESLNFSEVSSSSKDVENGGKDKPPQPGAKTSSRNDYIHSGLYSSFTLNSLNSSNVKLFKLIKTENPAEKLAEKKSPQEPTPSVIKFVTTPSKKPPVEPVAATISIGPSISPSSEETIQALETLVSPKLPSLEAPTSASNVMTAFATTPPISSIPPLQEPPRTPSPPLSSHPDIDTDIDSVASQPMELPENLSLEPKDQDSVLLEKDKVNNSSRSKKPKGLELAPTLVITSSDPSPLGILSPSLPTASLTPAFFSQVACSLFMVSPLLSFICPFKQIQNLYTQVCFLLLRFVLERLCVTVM
Outline: as §1

ETV2 = biological target: T4, ETV2 (Homo sapiens, UniProt O00321 1-342); conditions: protein: recombinant; tags: N-terminal GST; dsDNA, one strand shown
T4 sequence: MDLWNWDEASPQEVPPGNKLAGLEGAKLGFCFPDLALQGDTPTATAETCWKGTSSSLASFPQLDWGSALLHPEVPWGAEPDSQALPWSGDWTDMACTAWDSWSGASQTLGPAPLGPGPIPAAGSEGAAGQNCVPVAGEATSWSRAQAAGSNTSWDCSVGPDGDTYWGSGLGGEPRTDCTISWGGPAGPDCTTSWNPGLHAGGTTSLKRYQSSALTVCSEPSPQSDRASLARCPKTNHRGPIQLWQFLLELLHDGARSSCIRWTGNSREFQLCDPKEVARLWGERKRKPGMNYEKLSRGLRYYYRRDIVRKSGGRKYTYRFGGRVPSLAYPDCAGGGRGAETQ
Outline: as §1

CRX = CRX (Homo sapiens, UniProt O43186 1-299); conditions: protein: recombinant; tags: N-terminal GST; dsDNA, one strand shown
Outline: as §1

ETV1 = ETV1 (Homo sapiens, UniProt P50549 1-477); conditions: protein: recombinant; tags: N-terminal GST; dsDNA, one strand shown
Outline: as §1

ERF = biological target: T5, ERF (Homo sapiens, UniProt P50548 1-548); conditions: protein: recombinant; tags: N-terminal GST; dsDNA, one strand shown
T5 sequence: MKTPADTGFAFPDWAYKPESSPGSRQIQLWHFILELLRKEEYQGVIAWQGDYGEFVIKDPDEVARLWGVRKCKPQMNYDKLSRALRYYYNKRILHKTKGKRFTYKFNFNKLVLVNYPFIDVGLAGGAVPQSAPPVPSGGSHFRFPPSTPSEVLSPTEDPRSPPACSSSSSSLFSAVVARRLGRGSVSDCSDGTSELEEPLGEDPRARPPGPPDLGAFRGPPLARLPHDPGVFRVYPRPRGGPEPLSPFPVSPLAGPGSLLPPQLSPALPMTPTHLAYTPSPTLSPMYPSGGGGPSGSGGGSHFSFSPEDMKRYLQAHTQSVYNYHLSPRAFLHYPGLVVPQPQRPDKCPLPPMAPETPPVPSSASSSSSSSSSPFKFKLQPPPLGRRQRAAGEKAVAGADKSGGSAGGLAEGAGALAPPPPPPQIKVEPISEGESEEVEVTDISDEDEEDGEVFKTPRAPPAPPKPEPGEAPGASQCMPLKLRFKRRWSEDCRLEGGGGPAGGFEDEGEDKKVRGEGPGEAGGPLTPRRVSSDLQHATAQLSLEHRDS
Outline: as §1

ETV3L = biological target: T6, ETV3L (Homo sapiens, UniProt Q6ZN32 1-361); conditions: protein: recombinant; tags: N-terminal GST; dsDNA, one strand shown
T6 sequence: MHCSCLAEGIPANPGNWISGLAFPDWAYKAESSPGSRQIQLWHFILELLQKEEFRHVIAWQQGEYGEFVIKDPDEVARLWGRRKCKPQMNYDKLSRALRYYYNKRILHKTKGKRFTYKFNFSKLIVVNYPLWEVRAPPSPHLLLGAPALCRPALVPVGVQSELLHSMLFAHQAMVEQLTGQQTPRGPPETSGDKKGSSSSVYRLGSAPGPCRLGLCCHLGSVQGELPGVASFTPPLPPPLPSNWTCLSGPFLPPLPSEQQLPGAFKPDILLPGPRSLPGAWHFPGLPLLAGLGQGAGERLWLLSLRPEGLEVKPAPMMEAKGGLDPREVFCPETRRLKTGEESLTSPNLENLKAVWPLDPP
Outline: as §1

ETS2 = biological target: T7, ETS2 (Homo sapiens, UniProt P15036 1-469); conditions: protein: recombinant; tags: N-terminal GST; dsDNA, one strand shown
T7 sequence: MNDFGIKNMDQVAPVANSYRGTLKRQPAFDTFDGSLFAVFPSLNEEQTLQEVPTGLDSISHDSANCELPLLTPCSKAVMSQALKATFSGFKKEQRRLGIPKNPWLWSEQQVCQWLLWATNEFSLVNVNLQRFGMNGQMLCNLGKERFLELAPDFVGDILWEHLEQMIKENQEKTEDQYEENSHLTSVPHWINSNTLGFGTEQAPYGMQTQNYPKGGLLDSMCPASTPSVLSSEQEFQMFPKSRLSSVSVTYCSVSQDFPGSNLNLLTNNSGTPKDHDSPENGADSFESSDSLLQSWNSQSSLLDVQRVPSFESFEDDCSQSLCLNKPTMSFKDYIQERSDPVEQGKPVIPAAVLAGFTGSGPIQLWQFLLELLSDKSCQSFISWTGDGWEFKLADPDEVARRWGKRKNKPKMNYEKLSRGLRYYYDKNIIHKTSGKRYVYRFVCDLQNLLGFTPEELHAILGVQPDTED
Outline: as §1

SPDEF = biological target: T8, SPDEF (Homo sapiens, UniProt O95238 1-335); conditions: protein: recombinant; tags: N-terminal GST; dsDNA, one strand shown
T8 sequence: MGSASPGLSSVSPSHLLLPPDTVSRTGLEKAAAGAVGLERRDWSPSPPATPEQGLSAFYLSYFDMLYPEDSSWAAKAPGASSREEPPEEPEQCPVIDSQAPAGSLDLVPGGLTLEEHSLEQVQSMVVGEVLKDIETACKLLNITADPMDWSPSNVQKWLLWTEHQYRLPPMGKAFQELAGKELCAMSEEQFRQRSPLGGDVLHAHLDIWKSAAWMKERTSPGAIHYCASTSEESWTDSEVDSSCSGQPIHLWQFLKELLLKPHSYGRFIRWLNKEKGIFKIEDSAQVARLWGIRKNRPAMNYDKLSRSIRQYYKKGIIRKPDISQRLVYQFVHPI
Outline: as §1

ETV7 = biological target: T9, ETV7 (Homo sapiens, UniProt Q9Y603 1-341); conditions: protein: recombinant; tags: N-terminal GST; dsDNA, one strand shown
T9 sequence: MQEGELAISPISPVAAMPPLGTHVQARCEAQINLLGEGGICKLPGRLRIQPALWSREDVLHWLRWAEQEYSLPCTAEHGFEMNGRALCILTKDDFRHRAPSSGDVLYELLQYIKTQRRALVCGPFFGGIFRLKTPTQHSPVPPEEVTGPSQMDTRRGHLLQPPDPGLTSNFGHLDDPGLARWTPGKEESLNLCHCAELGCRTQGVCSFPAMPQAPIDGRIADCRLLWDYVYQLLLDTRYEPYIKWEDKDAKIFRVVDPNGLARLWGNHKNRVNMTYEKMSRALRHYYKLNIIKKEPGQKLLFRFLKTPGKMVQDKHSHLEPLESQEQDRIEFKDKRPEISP
Outline: as §1

ELF5 = biological target: T10, ELF5 (Homo sapiens, UniProt Q9UKW6-2 1-255); conditions: protein: recombinant; tags: N-terminal GST; dsDNA, one strand shown
T10 sequence: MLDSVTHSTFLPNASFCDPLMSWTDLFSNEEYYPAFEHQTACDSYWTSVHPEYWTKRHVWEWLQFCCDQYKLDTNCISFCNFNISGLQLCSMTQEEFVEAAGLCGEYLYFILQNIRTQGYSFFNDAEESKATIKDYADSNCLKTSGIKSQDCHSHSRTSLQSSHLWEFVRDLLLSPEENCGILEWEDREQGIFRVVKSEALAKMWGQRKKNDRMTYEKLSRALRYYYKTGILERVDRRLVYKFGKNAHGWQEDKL
Outline: as §1

ETV3 = biological target: T11, ETV3 (Homo sapiens, UniProt P41162-2 1-143); conditions: protein: recombinant; tags: N-terminal GST; dsDNA, one strand shown
T11 sequence: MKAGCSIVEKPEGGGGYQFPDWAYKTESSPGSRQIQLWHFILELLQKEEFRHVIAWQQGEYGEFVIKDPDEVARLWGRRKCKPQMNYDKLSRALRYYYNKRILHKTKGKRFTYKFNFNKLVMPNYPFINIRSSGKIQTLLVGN
Outline: as §1

ETV6 = ETV6 (Homo sapiens, UniProt P41212 1-452); conditions: protein: recombinant; tags: N-terminal GST; dsDNA, one strand shown
Outline: as §1

ETV5, sequence (P41161 whole entry): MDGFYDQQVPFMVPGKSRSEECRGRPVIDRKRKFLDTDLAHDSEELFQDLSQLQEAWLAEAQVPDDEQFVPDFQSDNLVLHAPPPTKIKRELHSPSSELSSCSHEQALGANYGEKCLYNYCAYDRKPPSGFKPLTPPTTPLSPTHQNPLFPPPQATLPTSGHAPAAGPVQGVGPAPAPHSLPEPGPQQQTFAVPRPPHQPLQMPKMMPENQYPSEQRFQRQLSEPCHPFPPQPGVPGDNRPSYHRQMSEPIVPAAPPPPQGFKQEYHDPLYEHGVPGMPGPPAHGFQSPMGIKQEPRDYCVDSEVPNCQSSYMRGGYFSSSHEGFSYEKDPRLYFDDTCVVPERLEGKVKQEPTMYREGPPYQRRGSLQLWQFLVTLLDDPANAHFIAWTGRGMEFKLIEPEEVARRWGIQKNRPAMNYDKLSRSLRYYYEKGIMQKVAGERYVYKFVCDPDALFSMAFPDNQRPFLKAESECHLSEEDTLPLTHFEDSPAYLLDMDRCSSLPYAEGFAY
HSF1, sequence (Q00613 whole entry): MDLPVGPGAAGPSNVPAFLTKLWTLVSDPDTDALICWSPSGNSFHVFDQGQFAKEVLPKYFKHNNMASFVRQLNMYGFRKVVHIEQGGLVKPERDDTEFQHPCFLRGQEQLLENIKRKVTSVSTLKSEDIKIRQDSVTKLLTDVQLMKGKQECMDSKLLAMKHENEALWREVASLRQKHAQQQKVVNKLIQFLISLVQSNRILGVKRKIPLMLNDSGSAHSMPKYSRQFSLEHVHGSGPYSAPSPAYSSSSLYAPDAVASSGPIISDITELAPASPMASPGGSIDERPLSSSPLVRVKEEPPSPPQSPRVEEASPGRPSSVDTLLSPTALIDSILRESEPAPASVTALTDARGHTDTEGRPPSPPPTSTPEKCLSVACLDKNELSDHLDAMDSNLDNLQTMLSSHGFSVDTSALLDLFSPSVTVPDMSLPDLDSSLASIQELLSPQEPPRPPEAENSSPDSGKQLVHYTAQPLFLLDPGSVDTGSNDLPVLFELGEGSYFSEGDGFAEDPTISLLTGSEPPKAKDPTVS
ELF4, sequence (Q99607 whole entry): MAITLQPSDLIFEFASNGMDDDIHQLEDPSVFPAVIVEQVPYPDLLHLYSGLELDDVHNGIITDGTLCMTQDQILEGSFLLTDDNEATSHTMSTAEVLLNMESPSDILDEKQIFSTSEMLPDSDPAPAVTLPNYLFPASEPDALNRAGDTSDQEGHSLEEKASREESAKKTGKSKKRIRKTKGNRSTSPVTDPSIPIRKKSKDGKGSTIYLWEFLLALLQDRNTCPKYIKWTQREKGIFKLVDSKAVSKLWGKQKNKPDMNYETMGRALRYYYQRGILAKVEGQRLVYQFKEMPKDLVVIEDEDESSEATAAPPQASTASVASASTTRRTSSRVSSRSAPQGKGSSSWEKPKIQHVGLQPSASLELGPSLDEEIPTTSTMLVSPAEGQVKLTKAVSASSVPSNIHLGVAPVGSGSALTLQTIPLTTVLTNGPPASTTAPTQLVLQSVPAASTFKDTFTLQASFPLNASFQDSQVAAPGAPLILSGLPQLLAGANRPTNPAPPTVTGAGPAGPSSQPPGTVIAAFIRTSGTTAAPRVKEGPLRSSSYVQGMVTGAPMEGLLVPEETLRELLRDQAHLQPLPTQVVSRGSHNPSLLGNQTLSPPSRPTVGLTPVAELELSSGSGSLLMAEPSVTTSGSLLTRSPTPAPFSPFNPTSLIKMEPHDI
ETV6, sequence (P41212 whole entry): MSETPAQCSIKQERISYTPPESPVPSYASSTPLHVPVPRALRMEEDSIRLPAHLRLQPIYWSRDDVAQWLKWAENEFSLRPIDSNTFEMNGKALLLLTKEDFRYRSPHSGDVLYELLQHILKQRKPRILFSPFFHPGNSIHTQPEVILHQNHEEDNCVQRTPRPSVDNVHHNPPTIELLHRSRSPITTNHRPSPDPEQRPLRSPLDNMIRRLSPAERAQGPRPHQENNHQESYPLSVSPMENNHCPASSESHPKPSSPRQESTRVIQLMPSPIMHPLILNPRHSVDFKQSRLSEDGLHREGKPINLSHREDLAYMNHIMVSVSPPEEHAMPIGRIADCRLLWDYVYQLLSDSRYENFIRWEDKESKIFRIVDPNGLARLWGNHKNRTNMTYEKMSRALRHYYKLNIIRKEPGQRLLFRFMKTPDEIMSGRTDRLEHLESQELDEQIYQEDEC
CRX, sequence (O43186 whole entry): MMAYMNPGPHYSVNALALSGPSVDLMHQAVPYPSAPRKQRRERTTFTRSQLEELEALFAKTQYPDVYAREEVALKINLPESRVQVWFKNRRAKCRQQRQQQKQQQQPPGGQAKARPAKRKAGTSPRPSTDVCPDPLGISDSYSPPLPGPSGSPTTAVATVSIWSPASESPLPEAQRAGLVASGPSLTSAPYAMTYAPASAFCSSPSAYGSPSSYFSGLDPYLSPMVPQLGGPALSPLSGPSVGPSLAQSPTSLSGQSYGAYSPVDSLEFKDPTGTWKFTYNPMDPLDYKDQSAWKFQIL
ETV1, sequence (P50549 whole entry): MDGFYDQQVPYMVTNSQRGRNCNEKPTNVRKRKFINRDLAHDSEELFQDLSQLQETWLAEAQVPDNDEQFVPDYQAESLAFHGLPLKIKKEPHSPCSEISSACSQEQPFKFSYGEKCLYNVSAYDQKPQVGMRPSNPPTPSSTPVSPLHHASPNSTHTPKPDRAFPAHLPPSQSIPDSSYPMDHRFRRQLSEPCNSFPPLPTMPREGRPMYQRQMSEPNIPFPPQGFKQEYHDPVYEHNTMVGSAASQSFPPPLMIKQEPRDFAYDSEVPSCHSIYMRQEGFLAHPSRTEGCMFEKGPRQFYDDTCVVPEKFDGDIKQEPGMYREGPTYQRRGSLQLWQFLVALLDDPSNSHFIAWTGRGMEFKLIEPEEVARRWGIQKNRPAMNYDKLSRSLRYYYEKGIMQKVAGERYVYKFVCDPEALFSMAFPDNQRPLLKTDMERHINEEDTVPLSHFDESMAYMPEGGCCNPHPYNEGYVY

| Sequence | binding signal (FEV) | binding signal (ETV5) | binding signal (HSF1) | binding signal (SPIC) | binding signal (ELF4) | binding signal (ELK4) | binding signal (ETV2) | binding signal (CRX) | binding signal (ETV1) | binding signal (ERF) | binding signal (ETV3L) | binding signal (ETS2) | binding signal (SPDEF) | binding signal (ETV7) | binding signal (ELF5) | binding signal (ETV3) | binding signal (ETV6) |
| --- | --- | --- | --- | --- | --- | --- | --- | --- | --- | --- | --- | --- | --- | --- | --- | --- | --- |
| ACTCCA | 1.21 fold enrichment (6-mer frequency, TF over GST control) | 1.24 fold enrichment (6-mer frequency, TF over GST control) | 1.14 fold enrichment (6-mer frequency, TF over GST control) | 1.18 fold enrichment (6-mer frequency, TF over GST control) | 1.23 fold enrichment (6-mer frequency, TF over GST control) | 1.05 fold enrichment (6-mer frequency, TF over GST control) | 1.15 fold enrichment (6-mer frequency, TF over GST control) | 1.06 fold enrichment (6-mer frequency, TF over GST control) | 1.22 fold enrichment (6-mer frequency, TF over GST control) | 1.26 fold enrichment (6-mer frequency, TF over GST control) | 1.11 fold enrichment (6-mer frequency, TF over GST control) | 1.28 fold enrichment (6-mer frequency, TF over GST control) | 1.16 fold enrichment (6-mer frequency, TF over GST control) | 1.18 fold enrichment (6-mer frequency, TF over GST control) | 1.14 fold enrichment (6-mer frequency, TF over GST control) | 1.17 fold enrichment (6-mer frequency, TF over GST control) | 1.13 fold enrichment (6-mer frequency, TF over GST control) |
| TTAGAA | 1.02 fold enrichment (6-mer frequency, TF over GST control) | 1.01 fold enrichment (6-mer frequency, TF over GST control) | 1.93 fold enrichment (6-mer frequency, TF over GST control) | 1.25 fold enrichment (6-mer frequency, TF over GST control) | 1.04 fold enrichment (6-mer frequency, TF over GST control) | 1.1 fold enrichment (6-mer frequency, TF over GST control) | 1.13 fold enrichment (6-mer frequency, TF over GST control) | 2.08 fold enrichment (6-mer frequency, TF over GST control) | 1.11 fold enrichment (6-mer frequency, TF over GST control) | 1.1 fold enrichment (6-mer frequency, TF over GST control) | 1.07 fold enrichment (6-mer frequency, TF over GST control) | 1.08 fold enrichment (6-mer frequency, TF over GST control) | 1 fold enrichment (6-mer frequency, TF over GST control) | 1.08 fold enrichment (6-mer frequency, TF over GST control) | – | 1.06 fold enrichment (6-mer frequency, TF over GST control) | 1.15 fold enrichment (6-mer frequency, TF over GST control) |
